High-throughput results from PubChem.
TEAD-YAP inh = TEAD-YAP interaction inhibition | inhibition, % at 9.12 µM | actives 1.4% (n = 640,000) | HEK-TIYL cells, TEAD-Gal4/YAP UAS-luciferase luminescence; in the data active = inhibition above about 32%;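 note: 0% = median of test compound wells and 100% = reference inhibitor wells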
FBW7 act = human FBW7 E3 ligase activation, primary screen; actives 0.13% (n = 650,000); normalized activity (activation), % at 26.1 µM; AID 1259310; AlphaScreen FBW7–phospho-cyclin E peptide binding, activator screen; in the data active = normalized activity above about 1.9%;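 note: purified mutant Fbw7 with reduced substrate affinity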
GPR151 activ = activators of human GPR151; actives 1% (n = 650,000); activation, % at 11.2 µM; Q8TDV0; PathHunter beta-arrestin GPR151 cells, luminescence; in the data active = activation above about 4.9%;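 note: 0% = median of compound wells and 100% = cells with positive control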
MITF primary = blocks human microphthalmia-associated transcription factor; AID 1259374; inhibition, % at 2.6 µM; O75030; actives 0.91% (n = 650,000); AlphaScreen MITF homodimerization, bead proximity signal; in the data active = inhibition above about 50%;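 note: 0% = vehicle wells with protein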
Target sequence (O75030 whole entry, looked up): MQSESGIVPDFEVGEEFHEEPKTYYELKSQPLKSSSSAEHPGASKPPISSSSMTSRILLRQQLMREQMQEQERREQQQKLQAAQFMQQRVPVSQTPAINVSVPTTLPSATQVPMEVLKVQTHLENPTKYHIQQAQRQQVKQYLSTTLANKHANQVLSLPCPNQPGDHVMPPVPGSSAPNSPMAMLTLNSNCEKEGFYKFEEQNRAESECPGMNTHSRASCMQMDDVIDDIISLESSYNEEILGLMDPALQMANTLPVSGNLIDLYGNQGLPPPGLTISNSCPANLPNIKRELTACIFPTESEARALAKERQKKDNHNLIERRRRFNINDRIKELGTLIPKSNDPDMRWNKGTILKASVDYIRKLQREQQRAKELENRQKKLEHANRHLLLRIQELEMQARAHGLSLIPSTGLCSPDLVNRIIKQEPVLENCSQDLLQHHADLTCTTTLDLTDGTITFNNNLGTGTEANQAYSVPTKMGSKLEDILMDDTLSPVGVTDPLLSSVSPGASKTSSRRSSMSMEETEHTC
GPR151 conf act = confirmation of human GPR151 activators; activation, % at 11.2 µM; GPR151 PathHunter beta-arrestin cells, luminescence, 90 min; % of EA-reagent control over plate median; shares compounds with GPR151 activ; 6,700 tested, under 10 active;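 active = mean percent activation across replicates above the confirmation screen cutoff of 4.91%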
GPR119 ag = counter-screen for GPR151 activators: effect on human GPR119 | actives 0.3% (n = 6,700) | AID 1508611 | shares compounds with GPR151 activ | GPR119 PathHunter beta-arrestin cells, luminescence, 90 min; 0 = compound-well median, 100 = enzyme-acceptor control | activation, % at 11.2 µM;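 active = mean percent activation in the counterscreen above 29.09%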;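 note: counterscreen on off-target GPR119 to flag nonselective hits from the GPR151 activator screen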
* hit, by the source's call; . = no result given. In the library only some 3.5% were active in any assay of this set; here they are far more common.

SMILES	TEAD-YAP inh	FBW7 act	GPR151 activ	MITF primary	GPR151 conf act	GPR119 ag
COc1cccc(CN2CCN(Cc3ccccc3O)CC2CCO)c1 (stereo not drawn)	-7.4	0.0	8.1*	-6.3	-0.2	-0.9
COc1ccc2cc(CCNC(=O)c3ccccc3I)c(=O)[nH]c2c1	2.1	-0.1	3.3	18.3	.	.
CCOC(=O)N1CCN(S(=O)(=O)c2cc(C(=O)O)ccc2F)CC1	-5.8	-0.1	5.8*	0.6	0.5	12.6
Cc1[nH]c2ccccc2c1SCCNC(=O)c1ccc(N2C(=O)CCC2=O)cc1	7.3	-0.1	6.2*	-2.0	-1.4	2.5
O=C(Cc1cn(-c2ccc(Cl)nn2)c2ccccc12)NCCOc1ccccc1	2.4	0.1	6.9*	5.5	0.5	-2.1
COc1ccccc1CN1CCN(C(=O)c2ccc(F)cc2)CC1	-8.0	-0.1	0.2	38.3	.	.
COc1ccc(C(=O)NN2C(=O)c3ccccc3C2=O)cc1I	9.4	0.1	5.1*	7.4	-0.2	7.9
CC(C)OCCCNC(=O)CC1C(=O)NCCN1C (stereo not drawn)	1.2	-0.1	5.8*	-1.2	0.1	4.2
CCN1CCN(S(=O)(=O)c2ccc(OC)c(I)c2)CC1	5.8	0.0	11.4*	5.0	-0.2	-6.4
COCCNC(=O)Nc1nc(-c2ccc3c(c2)CCCC3)cs1	-16.7	-0.2	7.3*	0.0	0.1	-4.8
COc1cc([N+](=O)[O-])ccc1N/C=C/C(=O)c1ccc(Cl)cc1	-16.7	0.5	0.1	9.3	.	.
CCC(=O)N(CC(C)C)c1nnc(-c2cc(OC)c(OC)c(OC)c2)s1	0.3	0.1	-0.5	15.1	.	.
Cc1ccc(CNC(=O)Cn2c(=O)n(Cc3ccccc3)c(=O)c3ccccc32)cc1	4.4	0.0	0.9	13.5	.	.
COc1ccc(-c2nnc(SCC(=O)Nc3ccc(Br)cc3)nc2-c2ccc(OC)c(OC)c2)cc1OC	1.8	-0.1	-0.7	0.3	.	.
COC(=O)C1=C(C)NC2=C(C(=O)CC(C)(C)C2)C1c1ccc(O)c(OC)c1 (stereo not drawn)	-2.4	0.2	2.7	15.0	.	.
COc1ccc2c(-c3csc(N)n3)c[nH]c2c1	13.6	-0.5	8.4*	-2.2	0.2	6.0
COc1ccc(-c2cc(NCCc3ccc(O)cc3)ncn2)cn1	-13.3	0.0	2.0	-7.6	.	.
C=CCn1c(/N=C/c2ccc(OC)cc2)nc2ccccc21	5.3	0.1	5.0*	6.2	1.6	11.9
O=C(Cn1cncn1)N1CCN(c2ncccn2)CC1	-5.6	-0.1	7.0*	-3.0	0.3	10.2
COc1cc(Nc2cc(C)nc(Nc3cccnc3)n2)cc(OC)c1OC	0.5	0.1	0.2	23.8	.	.
Cc1cc(Nc2cc(F)ccc2C)n2nc(C)nc2n1	14.7	0.2	7.1*	16.1	-0.9	-6.3
Cc1ccc(C)c(C(=O)COC(=O)c2ccccc2N2C(=O)C3C4C=CC(C4)C3C2=O)c1 (stereo not drawn)	2.5	-0.3	-0.2	-0.4	.	.
COc1ccccc1CNC(=O)c1nnn(Cc2ccccc2)c1N	-6.0	0.1	13.6*	-4.1	-0.8	-11.0
CC(C)CC(NC(=O)c1ccccc1)C(=O)OCC(=O)c1ccccc1 (stereo not drawn)	-8.6	0.0	0.5	-10.7	.	.
CCOc1cc(C=C(C(=O)OC)C(=O)OC)ccc1OCc1ccc([N+](=O)[O-])cc1	13.5	0.0	5.2*	5.2	1.0	10.1
SMILES	TEAD-YAP inh	FBW7 act	GPR151 activ	MITF primary	GPR151 conf act	GPR119 ag
CCOc1ccc(NC(=O)CC2(c3ccc(OC)cc3)C(=O)c3ccccc3C2=O)cc1	12.4	0.5	5.4*	13.1	1.6	5.3
Cc1cccn2c(CNCC3CCCCO3)c(C(=O)N(C)CCc3ccccc3)nc12 (stereo not drawn)	-5.6	-0.2	-0.2	2.2	.	.
CC1CN(C(=O)N2CCC(C(=O)O)CC2)c2ccccc2S1 (stereo not drawn)	-13.1	-0.2	-0.7	0.8	.	.
Ic1ccc(OCCCNC2CCCC2)cc1	12.7	-0.2	1.0	8.8	.	.
COC(=O)CSCC(=O)Nc1nc2ccccc2s1	-5.3	0.3	-3.7	-4.8	.	.
O=C(Nc1nc(-c2cc([N+](=O)[O-])cs2)cs1)c1ccccc1Oc1ccccc1	-6.2	-0.2	0.2	3.3	.	.
CC(C)C(=O)N1CCC(c2nc(-c3ccc(N(C)C)cc3)no2)CC1	-11.7	0.5	1.7	4.2	.	.
CC1(C)CC(=O)C2=C(C1)OC1=C(C(=O)CC(C)(C)C1)C2c1cccs1	1.5	-0.1	1.7	-4.8	.	.
O=C1N/C(=C/c2ccccc2)C(=O)N1c1cccc(Cl)c1	-0.2	0.0	4.7	8.8	.	.
C=CCn1c(SCC)nc2sc3c(c2c1=O)CCC3	-2.6	0.0	-0.8	-2.4	.	.
CCc1c(C)nc2cc(-c3ccc(OC)c(OC)c3)nn2c1NCCCn1ccnc1	-51.1	0.1	6.3*	12.8	1.1	9.0
CCN(Cc1ccco1)C(=O)Cn1nc2n(Cc3ccccc3F)c3ccccc3n2c1=O	1.5	-0.1	6.6*	-7.4	0.1	2.8
CC(C)c1ccc(NC(=O)c2ccc([N+](=O)[O-])cc2)cc1	-19.7	0.0	-1.3	20.9	.	.
O=C(Nc1nc(-c2ccccc2)cs1)c1ccccc1[N+](=O)[O-]	5.6	0.1	1.8	7.6	.	.
CO[C@H]1COC(=O)CCC[C@@H](C)[C@H](OC)COC(=O)C/C=C/[C@@H]1C	.	0.1	0.7	9.7	.	.
O=C(CCNc1c(N2CCCC2)c(=O)c1=O)NC1CCCCCC1	-3.9	-0.4	7.2*	0.6	0.1	2.0
CCOC(=O)c1c(NC(=O)C(C)Sc2nnc(CNC(=O)c3cc(OC)cc(OC)c3)n2-c2ccccc2OC)sc2c1CCC2 (stereo not drawn)	-9.5	0.1	-1.3	-13.2	.	.
CCCc1nnc(SCc2ccc(Br)cc2)n1N	-8.0	-0.1	8.4*	-0.5	-0.6	10.2
CCN(CC)c1ccc(/C=N/NC(=O)COc2ccccc2)c(O)c1	3.1	0.0	8.1*	5.9	1.4	11.7
CC(NS(=O)(=O)c1cc(Cl)ccc1Cl)C(N)=O (stereo not drawn)	-2.1	-0.2	5.2*	5.7	-0.4	-1.9
CC(=O)N(C)c1ccccc1NC(=O)CCl	-9.1	-0.1	8.7*	-12.0	0.1	4.1
Cc1ccc(C(=O)O)cc1NC(=O)Nc1ccc([N+](=O)[O-])cc1	9.7	-0.2	2.3	4.9	.	.
COc1ccc(NC(=O)C2CC3CCCN3C23C(=O)N(C)c2ccccc23)cc1OC (stereo not drawn)	-2.9	0.2	5.2*	3.9	0.8	5.1
Clc1ncnc2c1oc1ccccc12	0.7	-0.1	9.1*	4.8	0.8	-2.6
CC(C)Oc1cc(S(=O)(=O)N2CCCCC2)ccc1N	1.1	-0.1	9.9*	6.2	-1.0	-15.6
Cc1c(NC(=O)C(C)N2C(=O)C3C4CCC(C4)C3C2=O)ccc(Br)c1Cl (stereo not drawn)	2.9	0.8	12.9*	14.4	0.2	2.2
O=C(Nc1ccccc1Cl)C1CCCN1S(=O)(=O)c1cccc2nsnc12 (stereo not drawn)	-12.0	0.3	0.7	20.3	.	.
OCCC1CCCCN1c1ccnc2c(-c3ccc(CO)cc3)cnn12 (stereo not drawn)	-26.8	-0.1	-0.5	-1.4	.	.
